Most compounds without a hit are left out; they make up all but 19% or so of the library.
DT40 TDP1 CPT: growth inhibition of DT40 Tdp1-/-;hTDP1 cells with camptothecin (screen for TDP1 inhibitors); Potency, µM (top dose mostly 46.2 µM), actives largely listed as inhibitors; 12% of 420,000 active; chicken DT40 Tdp1-/-;hTDP1 cells + 20 nM CPT, ATP luminescence, 48 h; note: nearly all actives have a fitted effect of over 55% in size
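Chicken DT40 Tdp1-/- cells stably complemented with human TDP1 were seeded at 400 cells/well in medium containing 20 nM camptothecin, exposed to pin-transferred compounds, and grown at 37 °C for at least 48 hr. Viability was read as ATP luminescence.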
HT1080 IDH1KD tx: toxicity to HT-1080 IDH1 knockdown cells (counter line); HT-1080 IDH1 knockdown viability, ATP luminescence, 48 h; Potency, µM (titrated, usually from 46.1 µM), usual class: cytotoxic; 2% of 360,000 active
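After a 2 h attachment period, IDH1KD HT-1080 cells took pin-transferred compound for 48 h at 37 °C; ATP-based luminescence after 10 min room-temperature reagent incubation reported viability.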
IL1B secr inh: inhibitors of inflammasome signaling (IL-1 beta secretion); activity change, % at 57.5 µM; 4.7% of 360,000 active; THP-1 LPS/ATP IL-1B secretion, AlphaLISA, 16 h; stronger effect = lower value; AID 743279; in the data active = activity change below about -50%; inconclusive = mostly about -30% to -49%
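THP-1 cells pretreated 1 hr with compounds (up to 57.5 uM final), then stimulated with LPS (250 ng/mL final) plus ATP (1.25 mM final); secreted IL-1B measured by AlphaLISA after 16 hr, decreased signal indicating inhibition.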
DT40 TDP1 no CPT: qHTS for Inhibitors of human tyrosyl-DNA phosphodiesterase 1 (TDP1): qHTS in cells in absence of CPT. DT40 Tdp1-/- hTDP1 cells, no CPT, ATP luminescence, 48 h. Potency, µM (titrated, usually from 46.2 µM), actives largely listed as inhibitors. 15% of 420,000 active. AID 686978, 2013; note: nearly all actives have a fitted effect of over 55% in size
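Cells were dispensed at 400 per well, compounds added by pin tool, plates incubated ≥48 hr at 37 °C, then CellTiter-Glo added for 30 min at room temperature before luminescence reading. Line: DT40 Tdp1-/- complemented with hTDP1; camptothecin omitted.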
HT1080NT lethal: kills 2HG-producing HT-1080-NT fibrosarcoma cells. 1.6% of 360,000 active. HT-1080-NT fibrosarcoma viability, CellTiter-Glo ATP luminescence, 48 h. Potency, µM (titrated, usually from 46.1 µM), actives largely listed as cytotoxic. AID 686970;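 note: NT is the 2HG producing partner of a matched IDH1 knockdown line; nearly all actives have a fitted effect of over 55% in size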
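750 cells/well, RPMI + 5% FBS; 2 h settle, compound pin-transfer, 48 h at 37 degrees C. CellTiter-Glo 10 min RT, luminescence. Normalized to DMSO and media-only wells.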
Numbers stand for hits; n = inactive; u = inconclusive; x = no result given; ! = not confirmed by another sample. Unless noted, calls come from the whole dose curve; as a rule, active = well fitted curve in the direction sought with a large enough effect; inconclusive = small, poorly fitted or top-dose-only effect, or another doubt; inactive = no such curve, though single readings can be large; an effect the other way counts as inactive or inconclusive.

SMILES	DT40 TDP1 CPT	HT1080 IDH1KD tx	IL1B secr inh	DT40 TDP1 no CPT	HT1080NT lethal
CCOc1ccc(-n2nc3c(SCCN4CCCC4)nnc(C)c3c2C)cc1	n	u	-96.7	n	u
O=S(=O)(Nc1cccc(-c2ccc(N3CCCC3)nn2)c1)c1cc(F)ccc1F	n	x	x	n	x
C=C(CN(C)C)C(=O)c1ccc(C)cc1C	0.517µM	5.8µM	-106.7	0.581µM	u
CCOc1ccc(NC(=O)NNC(=O)c2ccc(CC)s2)cc1	n	n	n	n	n
COc1ccc(S(=O)(=O)N2CCOCC2)cc1NC(=O)CN1C(=O)NC2(CCC(C)CC2)C1=O (centres undefined)	n	n	n	n	n
CCN(CC)S(=O)(=O)c1ccc(N2CCN(C)CC2)c(NC(=O)Nc2ccc(C)cc2)c1	u	20.6µM	x	u	8.2µM
O=NNc1nc2ccccc2n1Cc1ccccc1	4.6µM	u	n	2.3µM	u
CC(=O)Nc1ccc(NC(=O)CCCn2nc(C)c3sc4ccccc4c3c2=O)cc1	n	x	x	u	x
COc1ccc(-n2c(=O)c3c(C)c(C)sc3n(Cc3ccc(F)cc3)c2=O)c(OC)c1	n	n	n	13µM	n
CC(C)(C)NC(=O)C1CCN(C(=O)c2ccco2)CC1	n	n	n	n	n
CCCN1CCC(=O)N([C@H](CSc2ccc(C)cc2)Cc2ccccc2)CC1	29µM	n	n	u	n
C#CCOCCOCCOCCNc1nc(N2CCN(C(=O)Cn3cc(CCCN=C(N)N)nn3)CC2)nc(N2CCN(C(=O)[C@H]([C@@H](C)CC)n3cc(CCCCN)nn3)CC2)n1	n	n	n	n	n
COc1ccc(-c2noc(CCC(=O)NC3CCCC3)n2)cc1	n	n	n	u	n
COc1cc(C=O)ccc1OC(=O)Nc1ccccc1	n	n	n	n	n
COc1ccccc1C/C(N)=N/OC(=O)c1cccs1	u	n	n	u	u
Cc1ccc(-c2csc(-c3ccncc3)n2)cc1	n	n	n	n	n
COc1ccc(NC(=S)N(CCCN2CCN(C)CC2)Cc2cccs2)cc1	n	n	n	n	n
Cc1cccc(CNC(=O)C2CCN(c3nnc(-n4c(C)ccc4C)s3)CC2)c1	u	x	x	16µM	x
CC#CCN(Cc1ccco1)C(=O)c1ccc(OC2CCN(Cc3ccccn3)CC2)cc1	u	n	n	u	n
COc1cccc(C2CC(c3cccc(NS(C)(=O)=O)c3)=NN2C(=O)c2ccccc2)c1OC (centres undefined)	23µM	n	n	21µM	n
Cc1ccc(CNc2ccc(-c3nc(-c4ccco4)no3)cc2[N+](=O)[O-])cc1	n	x	x	n	x
CCCc1nc2ccccc2n2c(-c3ccc(C)cc3)c3c(=O)n(C)c(=O)n(C)c3c12	23.1µM	x	x	25.9µM	x
COc1cc(C(C)=O)ccc1Oc1ncnc2c1cnn2-c1ccc(C)c(C)c1	11.6µM	n	n	14.6µM	n
CCOc1cc(NC(=S)NCC2CCCO2)c(OCC)cc1NC(=O)c1ccccc1F (centres undefined)	u	n	n	23µM	n
COc1ccccc1N1CCN(CC(=O)NCC2CCCO2)CC1 (centres undefined)	n	n	n	n	n
CC(OC(=O)c1ccc(-c2ccc([N+](=O)[O-])cc2)o1)C(=O)NC(N)=O (centres undefined)	n	n	n	n	n
